How the values were obtained:
Assay type in all cases: functional
[1] = system: Plasmodium falciparum; test: GSK_TCMDC: Inhibition of Plasmodium falciparum 3D7 in whole red blood cells, using parasite LDH activity as an index of growth. Test compounds present at 2uM
[2] = system: Plasmodium falciparum; test: GSK_TCMDC: Inhibition of Plasmodium falciparum Dd2 in whole red blood cells, using parasite LDH activity as an index of growth. Test compounds present at 2uM
[3] = system: HepG2; test: GSK_TCMDC: Percent inhibition of human HepG2 cell line. Test compounds present at 10uM.

CN(C(=O)NCCc1ccccc1)C1CCN(CCCCCNC(=O)/C=C/c2ccc(Cl)c(Cl)c2)CC1 showed an Inhibition [1] of 93%, an Inhibition [2] of 11% and an Inhibition [3] of 43%.

CCOc1ccccc1C=CC(=O)Nc1ccc2nc(N3CCN(C)CC3)cc(C)c2c1 gave an Inhibition [1] of 100%, an Inhibition [2] of 91% and an Inhibition [3] of 16%.

For COc1cc(Cc2cnc(N)nc2N)ccc1OCc1ccc(-c2ccccc2C#N)cc1, the Inhibition [1] was 93%, the Inhibition [2] was 3% and the Inhibition [3] was 32%.

For NCCO.O=C(Nc1ccc([N+](=O)[O-])cc1Cl)c1cc(Br)cc(Cc2ccccc2)c1O, the Inhibition [1] was 84%, the Inhibition [2] was 96% and the Inhibition [3] was 75%.

Work on COc1ccc(Cl)cc1NC(=O)Nc1cc(C)nc2ccccc12 yielded an Inhibition [1] of 100%, an Inhibition [2] of 99% and an Inhibition [3] of 10%.

O=C(Nc1ccc(Cn2ncc(N3CCCNCC3)c(Cl)c2=O)cc1)Nc1ccc(OCc2ccccc2)cc1.O=C(O)C(F)(F)F gave an Inhibition [1] of 90%, an Inhibition [2] of 32% and an Inhibition [3] of 15%.

In the case of COc1ccc(-n2nc(C)c3c2NC(=O)CC3c2ccccc2OCc2ccc(F)cc2)cc1 (stereo not drawn), the Inhibition [1] is reported as 93%, the Inhibition [2] is reported as 65% and the Inhibition [3] is reported as 53%.

COc1ccc2c(N/N=C/c3ccccc3[N+](=O)[O-])cc(C)nc2c1 showed an Inhibition [1] of 100%, an Inhibition [2] of 100% and an Inhibition [3] of 14%.

In the case of CC(C)Cn1c2ccccc2c2nc3nc(N)nc(N)c3nc21, the Inhibition [1] is reported as 93%, the Inhibition [2] is reported as 0% and the Inhibition [3] is reported as 36%.

Work on NC(=O)c1ccc(NCC(=O)Nc2cccc(-c3cccc(-c4nc5cc(F)ccc5[nH]4)c3)c2)cc1 yielded an Inhibition [1] of 97%, an Inhibition [2] of 32% and an Inhibition [3] of 15%.

For CCN(CC)CCCC(C)N/C(=N\c1ccccc1Br)Nc1ccc(C#N)cc1O (stereo not drawn), the Inhibition [1] was 89%, the Inhibition [2] was 0% and the Inhibition [3] was 4%.
